Reference: PubChem BioAssay (NCATS)
Records with an inconclusive call do not appear. The source made the active and inactive calls. Unless noted, calls come from the whole dose curve; as a rule, active = well fitted cell-killing curve with a large enough effect; inconclusive = small, poorly fitted or top-dose-only effect; inactive = flat fitted curve, though single readings scatter.

Legend:
[1] = Cell Viability - LYMP2-025 (AID 976);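 note: series mostly up to about 92 µM; plate controls were DMSO only for no effect and tetraoctylammonium bromide control for full effect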
Procedure, shortened: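 Cytotoxicity read as loss of intracellular ATP (luciferase luminescence) after 24 h compound treatment at 37 C. Uses LYMP2-025 lymphoblastoid cells in 1536-well format; Hill-equation modelling gives AC50; tetraoctylammonium bromide as positive control.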

[2] = Cell Viability - LYMP2-002 (AID 977);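 note: series mostly up to about 92 µM; plate controls were DMSO only for no effect and 92 µM tetraoctylammonium bromide for full effect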
Procedure, shortened: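 In this qHTS viability screen, 2500 human lymphoblastoid cells per well receive compound for 24 hr at 37 C, and luciferase-based ATP luminescence gives the viability signal. Tetraoctylammonium bromide serves as positive control.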

[3] = Cell Viability - LYMP2-006 (AID 978); note: series mostly up to about 92 µM; % is set by controls: 0 for no effect and ±100 for the full control effect; nearly all actives have a fitted effect of over 60% in size
Procedure, shortened: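 qHTS, 1536-well; 2500 cells/well, 5 hr 37 C; cpd 24 hr 37 C; CellTiter-Glo 30 min RT; luminescence. Tetraoctylammonium bromide pos. ctrl. AC50 via Hill eqn.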

[4] = Cell Viability - LYMP2-007 (AID 979);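 note: cells exposed to compound for 24 h before reading; 0% = DMSO only and the negative end = 92 µM tetraoctylammonium bromide; nearly all actives have a fitted effect of over 60% in size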
Procedure, shortened: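 AC50 values come from Hill-equation fits of luminescent intracellular ATP (CellTiter-Glo, 30 min, room temperature) following 24 h compound exposure at 37 C. Cells: LYMP2-007 lymphoblastoid line, 2500 per well, in complete culture medium.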

[5] = Cell Viability - LYMP2-008 (AID 980); note: % is set by controls: 0 for no effect and ±100 for the full control effect; nearly all actives have a fitted effect of over 60% in size
Procedure, shortened: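 Cytotoxicity determined from ATP-dependent luciferase luminescence (CellTiter-Glo) following 24 h compound exposure of human lymphoblastoid LYMP2-008 cells at 37 C. Concentration-response data fitted to the Hill equation to give AC50.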

[6] = Cell Viability - LYMP2-012 (AID 982);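 note: cellular ATP by luciferase luminescence where a drop means cytotoxicity; cells exposed to compound for one day before reading; 0% = DMSO only and full loss = 92 µM tetraoctylammonium bromide; nearly all actives have a fitted effect of over 55% in size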
[7] = Cell Viability - LYMP2-014 (AID 983);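 note: series mostly up to about 92 µM; plate controls were DMSO only for no effect and 92 µM tetraoctylammonium bromide for full effect; nearly all actives have a fitted effect of over 50% in size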
Procedure, shortened: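 Intracellular ATP loss, read by luciferase luminescence, measures acute cytotoxicity after 24 h compound exposure of lymphoblastoid LYMP2-014 cells (2500/well, 37 C). Concentration-response data fitted to the Hill equation for AC50.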

[8] = Cell Viability - LYMP2-016 (AID 984); note: % is set by controls: 0 for no effect and ±100 for the full control effect; nearly all actives have a fitted effect of over 55% in size
Procedure, shortened: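 qHTS, 1536-well: 2500 LYMP2-016 cells/well, 5 hr 37 C, compound added, 24 hr 37 C, CellTiter-Glo 30 min RT, luminescence. Tetraoctylammonium bromide positive control. AC50 via Hill fit.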

[9] = Cell Viability - LYMP2-018 (AID 985);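 note: plate controls were DMSO only for no effect and tetraoctylammonium bromide at 92 µM for full effect; nearly all actives have a fitted effect of over 50% in size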
Procedure, shortened: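 Viability read as CellTiter-Glo luminescence (cellular ATP) after 24 hr compound exposure at 37 C of 2500 LYMP2-018 lymphoblastoid cells/well, pre-plated 5 hr. Hill-equation modelling gave AC50.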

[10] = Cell Viability - LYMP2-020 (AID 986);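 note: series mostly up to about 92 µM; plate controls were DMSO only for no effect and tetraoctylammonium bromide at 92 µM for full effect; nearly all actives have a fitted effect of over 55% in size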
Procedure, shortened: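 Cytotoxicity in qHTS format: luminescent ATP readout from CellTiter-Glo after 24 h compound exposure at 37 C in complete medium. LYMP2-020 lymphoblastoid cells were seeded at 2500/well; concentration-response data fitted to the Hill equation for AC50.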

[11] = Cell Viability - LYMP2-022 (AID 987);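 note: 0% = DMSO alone and full effect = tetraoctylammonium bromide at 92 µM; nearly all actives have a fitted effect of over 55% in size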
Procedure, shortened: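 Cytotoxicity read as decreased cellular ATP (CellTiter-Glo luminescence, 30 min room temperature) after 24 hours compound exposure of 2500 lymphoblastoid LYMP2-022 cells/well at 37 C. Concentration-response data fitted with standard Hill equation for AC50.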

[12] = Cell Viability - LYMP2-024 (AID 988);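 note: plate controls were DMSO only for no effect and 92 µM tetraoctylammonium bromide for full effect; nearly all actives have a fitted effect of over 60% in size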
Procedure, shortened: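 Cytotoxicity was taken as a decrease in ATP (CellTiter-Glo luminescence) after 24 hr compound exposure at 37 C of LYMP2-024 lymphoblastoid cells, 2500 cells/well. Concentration-response data were fitted to the Hill equation to give AC50.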

[13] = Cell Viability - LYMP2-026 (AID 989); note: % is set by controls: 0 for no effect and ±100 for the full control effect; nearly all actives have a fitted effect of over 50% in size
Procedure, shortened: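 Cytotoxicity read as ATP-dependent luminescence (CellTiter-Glo, 30 min room temperature) after 24 h compound treatment at 37 C. LYMP2-026 lymphoblastoid line seeded at 2500 cells/well; AC50 derived by standard Hill equation.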

[14] = Cell Viability - LYMP1-002 - Assay at 24 hr (AID 993); note: % is set by controls: 0 for no effect and ±100 for the full control effect
Procedure, shortened: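 qHTS cytotoxicity at 24 h: CellTiter-Glo ATP luminescence in lymphoblastoid line LYMP1-002 incubated with compound at 37 °C. Concentration-response modeled with the Hill equation for AC50; tetraoctylammonium bromide served as positive control.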

[15] = Cell Viability - LYMP1-002 - Assay at 40 hr (AID 994)
Procedure, shortened: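 Cytotoxicity was read as loss of cellular ATP (CellTiter-Glo luminescence) after 40 hr compound exposure at 37 C of 2500 LYMP1-002 lymphoblastoid cells per well. Concentration-response data were fitted with the standard Hill equation to give AC50.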

[16] = qHTS Assay for Identification of Small Molecule Inducers of Hypoxia Response (AID 2120; active = well fitted curve in the direction sought with a large enough effect in the signal ratio, with a control signal flat, not every such curve was filed as active; the % refers to the signal ratio; note: 0% is about no effect)
Procedure, shortened: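 Reporter induction read as the CCF4 blue/green (460nm/530nm) emission ratio after 2.5 h dye loading at room temperature. ME-180 HRE-beta-lactamase cells received titrated compounds for 17 h at 37 degrees Celsius; AC50 values derived.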

[17] = target: Estrogen receptor (Homo sapiens) (UniProt P03372); assay: qHTS assay for small molecule antagonists of estrogen receptor alpha signaling (AID 588513; active = well fitted curve in the direction sought with a large enough effect in the signal ratio, with a control signal flat, not every such curve was filed as active; the % refers to the signal ratio; note: % is set by controls: 0 for no effect and ±100 for the full control effect)
Procedure, shortened: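 Beta-lactamase reporter, antagonist mode, HEK 293 GripTite cells; 0.5nM E2 stimulus, 18 h, 37 C; CCF4 dye 2 h RT; fluorescence. IC50 and efficacy from Hill fits, normalized to E2 and DMSO.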

[18] = target: Estrogen receptor (Homo sapiens) (UniProt P03372); assay: qHTS assay for small molecule agonists of estrogen receptor alpha signaling (AID 588514; calls by dose curve;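 note: 0% = vehicle only and 100% = reference agonist; nearly all actives have a fitted effect of over 70% in size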)
Procedure, shortened: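 EC50 and efficacy came from Hill fits of beta-lactamase reporter signal (CCF4 dye, 2 h at room temperature) scaled between DMSO and 20 nM 17-beta-estradiol. Agonist mode: HEK293 ER-alpha-UAS-bla cells in charcoal/dextran-stripped serum medium, 18 h compound exposure at 37 C.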

[19] = Cell Viability - LYMP2-010 (AID 981)
Procedure, shortened: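 CellTiter-Glo ATP luminescence measured cytotoxicity after 24 h compound exposure at 37 C. LYMP2-010 cells were seeded at 2500/well, with tetraoctylammonium bromide as control; concentration-response curves gave AC50 values by the Hill equation.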

[20] = target: Androgen receptor (Homo sapiens) (UniProt P10275); assay: qHTS assay for small molecule agonists of androgen receptor signaling (AID 588515; active = well fitted curve in the direction sought with a large enough effect in the signal ratio, with a control signal flat; the % refers to the signal ratio; note: % is set by controls: 0 for no effect and ±100 for the full control effect); conditions: AR-UAS-bla HEK293, beta-lactamase ratio, agonist 16 h; active compounds read high
Procedure, shortened: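 Stimulation of an AR-responsive β-lactamase reporter in GripTite HEK293 cells was measured after 16 h compound exposure at 37 °C, via CCF4 fluorescence after 2 h RT. EC50 from Hill fits, normalized to R1881 at 30 nM.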

Chain of Estrogen receptor (Homo sapiens) (P03372 whole entry, looked up): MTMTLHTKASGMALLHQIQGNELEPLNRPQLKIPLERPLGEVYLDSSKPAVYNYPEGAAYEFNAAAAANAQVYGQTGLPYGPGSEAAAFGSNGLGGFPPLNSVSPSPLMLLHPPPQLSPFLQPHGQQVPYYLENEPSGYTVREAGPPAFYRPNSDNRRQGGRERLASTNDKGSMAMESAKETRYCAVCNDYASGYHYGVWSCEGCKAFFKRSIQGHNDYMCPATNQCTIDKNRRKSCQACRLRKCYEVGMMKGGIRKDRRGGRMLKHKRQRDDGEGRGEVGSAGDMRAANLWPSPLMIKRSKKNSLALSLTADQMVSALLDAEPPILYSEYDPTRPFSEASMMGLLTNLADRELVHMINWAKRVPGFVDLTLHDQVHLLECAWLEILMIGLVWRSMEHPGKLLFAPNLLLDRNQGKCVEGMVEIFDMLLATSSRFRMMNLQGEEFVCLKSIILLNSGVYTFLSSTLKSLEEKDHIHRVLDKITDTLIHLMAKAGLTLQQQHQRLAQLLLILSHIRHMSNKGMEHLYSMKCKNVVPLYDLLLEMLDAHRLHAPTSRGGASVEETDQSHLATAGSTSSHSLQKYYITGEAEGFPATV
Chain of Androgen receptor (Homo sapiens) (P10275 whole entry, looked up): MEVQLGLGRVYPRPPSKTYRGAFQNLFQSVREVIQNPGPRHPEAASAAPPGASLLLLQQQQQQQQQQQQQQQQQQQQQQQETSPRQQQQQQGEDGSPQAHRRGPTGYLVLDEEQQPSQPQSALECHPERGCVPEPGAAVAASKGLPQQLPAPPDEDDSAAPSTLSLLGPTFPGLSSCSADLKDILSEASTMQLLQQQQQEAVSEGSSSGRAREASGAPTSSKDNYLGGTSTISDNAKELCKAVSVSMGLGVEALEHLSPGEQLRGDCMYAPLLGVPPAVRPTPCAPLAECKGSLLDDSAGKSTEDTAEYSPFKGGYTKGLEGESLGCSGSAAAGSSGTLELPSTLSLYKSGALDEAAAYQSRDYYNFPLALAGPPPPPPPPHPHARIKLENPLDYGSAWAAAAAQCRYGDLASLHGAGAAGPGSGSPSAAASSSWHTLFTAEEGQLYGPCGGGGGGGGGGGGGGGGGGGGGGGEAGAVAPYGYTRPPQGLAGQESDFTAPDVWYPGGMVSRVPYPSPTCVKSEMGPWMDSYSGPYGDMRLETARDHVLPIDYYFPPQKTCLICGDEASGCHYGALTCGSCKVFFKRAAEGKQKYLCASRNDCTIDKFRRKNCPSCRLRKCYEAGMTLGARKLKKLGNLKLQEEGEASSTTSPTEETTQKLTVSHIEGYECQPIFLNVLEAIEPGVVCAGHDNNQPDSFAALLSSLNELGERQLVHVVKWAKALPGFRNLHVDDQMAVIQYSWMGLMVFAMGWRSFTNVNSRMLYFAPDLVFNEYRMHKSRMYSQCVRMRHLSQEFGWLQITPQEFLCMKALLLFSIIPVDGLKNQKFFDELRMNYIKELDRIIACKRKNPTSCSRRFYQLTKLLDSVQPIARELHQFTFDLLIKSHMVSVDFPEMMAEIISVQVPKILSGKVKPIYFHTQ

O=C1CCC(=O)O1
inactive: Potency [1] | Potency [2] | Potency [3] | Potency [4] | Potency [5] | Potency [6] | Potency [7] | Potency [8] | Potency [9] | Potency [10] | Potency [11] | Potency [12] | outcome [13] | Potency [14] | Potency [15] | outcome [16] | outcome [17] | Potency [18]

O=Cc1ccc(C(=O)O)cc1
inactive: Potency [1] | Potency [2] | Potency [3] | Potency [4] | Potency [5] | Potency [6] | Potency [8] | Potency [9] | Potency [10] | Potency [11] | Potency [12] | Potency [14] | Potency [15] | outcome [16] | outcome [17] | Potency [18]

Cc1cccc2ccccc12
inactive: Potency [1] | Potency [2] | Potency [3] | Potency [4] | Potency [5] | Potency [6] | Potency [7] | Potency [8] | Potency [9] | Potency [10] | Potency [11] | Potency [12] | outcome [13] | Potency [14] | Potency [15] | outcome [16] | outcome [17] | Potency [18]

c1ccsc1
inactive: Potency [1] | Potency [2] | Potency [3] | Potency [4] | Potency [5] | Potency [19] | Potency [6] | Potency [7] | Potency [8] | Potency [9] | Potency [10] | Potency [11] | outcome [13] | Potency [14] | Potency [15] | outcome [16] | outcome [17] | activation [20] -6.67%

CCNc1cc(O)ccc1C
inactive: Potency [2] | Potency [3] | Potency [4] | Potency [5] | Potency [6] | Potency [7] | Potency [8] | Potency [9] | Potency [10] | Potency [11] | Potency [14] | Potency [15] | outcome [16] | outcome [17] | Potency [18]

CCNS(=O)(=O)c1ccc(C)cc1
inactive: Potency [2] | Potency [4] | Potency [5] | Potency [19] | Potency [6] | Potency [7] | Potency [8] | Potency [10] | Potency [11] | Potency [12] | outcome [13] | Potency [14] | Potency [15] | outcome [16] | outcome [17] | Potency [18]

Cc1ccc2oc(=O)ccc2c1
inactive: Potency [2] | Potency [4] | Potency [5] | Potency [6] | Potency [7] | Potency [8] | Potency [9] | Potency [10] | Potency [12] | outcome [13] | Potency [14] | Potency [15] | outcome [16] | outcome [17] | Potency [18]

O=C1OC(=O)c2cc([N+](=O)[O-])ccc21
inactive: Potency [1] | Potency [2] | Potency [3] | Potency [4] | Potency [5] | Potency [6] | Potency [7] | Potency [8] | Potency [9] | Potency [10] | Potency [11] | Potency [12] | outcome [13] | Potency [15] | outcome [16] | outcome [17] | Potency [18]
